An excerpt weighted towards active compounds, which were near 5.6% of everything screened.
H9c2 protect: modulators protecting cardiomyocytes from myocardial damage; H9c2 cardiomyocytes, H2O2 injury protection, ATPLite, 2 h; hit rate 0.63% among 360,000; protection from H2O2 cell death, % at 20 µM; AID 588492;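 active means compounds giving at least 50% protection of heart cells from peroxide-induced death in the single-dose screen, raw or plate-pattern-corrected value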
ALR inh: blocks human ALR sulfhydryl oxidase activity; hit rate 3.8% among 290,000; purified ALR, DTT oxidation, H2O2 HRP-luminol luminescence; inhibition, % (test concentration not listed);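 active means mean replicate inhibition above about 79%, with every replicate also reaching it, limit read from the data; inconclusive means only one of the two criteria met; inactive means mean below limit and not every replicate reaching it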
Target sequence (P55789 whole entry, looked up): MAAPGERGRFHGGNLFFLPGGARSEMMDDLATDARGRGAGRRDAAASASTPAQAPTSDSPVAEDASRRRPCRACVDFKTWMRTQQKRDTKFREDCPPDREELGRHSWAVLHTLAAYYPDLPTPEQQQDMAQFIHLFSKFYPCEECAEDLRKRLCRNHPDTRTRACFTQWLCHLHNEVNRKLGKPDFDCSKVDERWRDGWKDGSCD
PfGluPho inh: PfG6PD (Plasmodium falciparum) enzyme inhibition; hit rate 0.78% among 350,000; PfGluPho enzyme, NADPH resazurin-diaphorase fluorescence; inhibition, % at 20 µM;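 active means inhibition reaching at least a set limit at 20 µM in the primary screen, cut at about 59% in these data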
PHOSPHO1 block: inhibitors of human PHOSPHO1 phosphatase | Q8TCT1 | recombinant PHOSPHO1, absorbance phosphatase assay | inhibition, % at 13.3 µM | hit rate 1.1% among 290,000; in the data active means inhibition above about 60%
Target sequence (Q8TCT1 whole entry, looked up): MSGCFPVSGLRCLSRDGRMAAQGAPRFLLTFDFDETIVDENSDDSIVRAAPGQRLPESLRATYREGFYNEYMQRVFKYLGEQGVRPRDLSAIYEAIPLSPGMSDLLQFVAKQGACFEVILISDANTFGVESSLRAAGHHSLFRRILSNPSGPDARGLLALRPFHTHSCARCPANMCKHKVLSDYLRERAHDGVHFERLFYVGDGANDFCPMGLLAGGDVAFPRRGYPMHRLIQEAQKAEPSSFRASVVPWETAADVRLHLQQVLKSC
M18AAP inhibitor: blocks P. falciparum M18 aspartyl aminopeptidase; recombinant PfM18AAP, H-Glu-NHMec fluorogenic cleavage; inhibition, % at 7.35 µM; hit rate 1.2% among 290,000;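 active means inhibition above the campaign mean inhibition over all tested compounds plus 3 SD, cut at about 28% in these data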
Each line names hits and unclear results; the compound was inactive in the other large screens.

CCN(CCNC(=O)CN(C)S(=O)(=O)c1cccc2nsnc12)c1ccccc1	ALR inh 98, PHOSPHO1 block 64
Cc1ccccc1-c1cc(C(=O)N/N=C/c2cccnc2)c2ccccc2n1	PHOSPHO1 block 66
COc1cccc(/C=N/NC(=O)c2[nH]c(C)c(C(=O)N/N=C/c3cccc(OC)c3)c2C)c1	H9c2 protect 56
C=C(C)c1cccc(C(C)(C)NC(=O)NCc2ccncc2)c1	PHOSPHO1 block 66
Nc1ncnc2c1ncn2C1OC(C(=O)NC2CC2)C(O)C1O (configuration not stated)	none (no result: PHOSPHO1 block, M18AAP inhibitor)
COC(=O)c1sccc1NC(=O)Nc1cccc(Cl)c1Cl	none
COC(=O)C[C@@H]1C[C@@H]2c3cc(NC(=O)NC4CCCCC4)ccc3O[C@@H]2[C@H](CO)O1	none (no result: ALR inh, PHOSPHO1 block, M18AAP inhibitor)
O=C(Cc1c(Cl)cccc1Cl)OCC(=O)N1CCOCC1	none (no result: PHOSPHO1 block, M18AAP inhibitor)
CC(=O)Nc1ccc(CN(C)c2c(C)nc3ccc(C(=O)NCCCN4CCCC4=O)cn23)cc1	none (no result: ALR inh, PfGluPho inh, PHOSPHO1 block, M18AAP inhibitor)
COCCCn1c(C)csc1=Nc1cccnc1	none
Cc1ccc(NS(=O)(=O)c2cn(C)c(=O)n(C)c2=O)cc1C	none (no result: ALR inh)
COc1cccc(C=O)c1OCCCOc1cccc2cccnc12	ALR inh 97
COc1cc(C(=O)Oc2cc(C)cc(C)c2)cc(OC)c1OC	none
Nc1cc(S(=O)(=O)N2CCCCC2)ccc1Oc1ccccc1	none
O=C(NCCC(F)(F)F)C1Cc2c(-c3ccc(Cl)cc3)ccnc2O1 (configuration not stated)	none (no result: ALR inh, PfGluPho inh, PHOSPHO1 block, M18AAP inhibitor)
C=CCn1c(COc2ccc(F)cc2)nnc1SCC(=O)N1CC(=O)Nc2ccccc21	PHOSPHO1 block 74
CC(C)n1ncc2c(C(=O)NCC(=O)Nc3ccccc3Br)cc(C3CC3)nc21	none (no result: PHOSPHO1 block, M18AAP inhibitor)
Cc1cc(C)nc(-n2nc(C)cc2Nc2ccccc2)n1	ALR inh 98
O=C(COC(=O)COc1ccccc1F)NCc1ccco1	none (no result: PHOSPHO1 block, M18AAP inhibitor)
O=C(O)c1cccc(S(=O)(=O)Nc2ccc3[nH]c(=O)[nH]c3c2)c1	none
CN(C(=O)CCc1nc2ccccc2c(=O)[nH]1)C1CCS(=O)(=O)C1 (configuration not stated)	H9c2 protect 76 (no result: PHOSPHO1 block, M18AAP inhibitor)
Cn1c(CNc2ccc(F)cc2)nc2ccccc21	ALR inh 85
CCOc1cc(/C=C2\SC(=N)N(c3nccs3)C2=O)ccc1OCCN1CCOCC1	H9c2 protect 54 (no result: ALR inh)
COc1ccc(NC(=O)CSc2nc3cccnc3n2C)cc1	ALR inh 99
N#C/C(=C\c1ccc(C(=O)O)cc1)S(=O)(=O)c1cc(Br)ccc1Br	ALR inh 91.9
COc1ccc(CNc2nc(Cl)c(C#N)s2)cc1	none
Cn1ncc(C(N)=O)c1NC(=S)NC(=O)c1ccc(Br)o1	PHOSPHO1 block 80
O=C(NCc1ccccn1)c1ccc2c(c1)N(Cc1ccccc1)CCS2	ALR inh 98
S=C(NCc1ccco1)Nc1cccc(Cl)c1	none
O=C1NCCN(CC2CCN(CCc3ccc(Cl)c(Cl)c3)CC2)C1=O	none (no result: ALR inh, PHOSPHO1 block, M18AAP inhibitor)
O=C(COc1ccc(Cl)cc1Cl)OCC(=O)N1CCCc2ccccc21	none
O=C(O)CS(=O)CC(=O)Nc1cccc(C(F)(F)F)c1 (configuration not stated)	ALR inh 99
N/C(=N\NS(=O)(=O)c1ccc(Cl)cc1)c1ccccn1	none (no result: PHOSPHO1 block, M18AAP inhibitor)
O=C(Nc1cccc(C(F)(F)F)c1)c1ccccc1NC(=O)C1CCCCC1	none
O=C(OCc1ccccc1)/C(=C/c1ccccc1Cl)NC(=O)c1ccco1	none
CC(C)c1ccc(NC(=O)CSc2nc(=O)n(CCCN3CCOCC3)c3c2CCC3)cc1	ALR inh 98.5 (no result: PHOSPHO1 block, M18AAP inhibitor)
C#CCSc1nccc(-c2nn(-c3ccc(C)cc3)ccc2=O)n1	PHOSPHO1 block 81
COc1ccc(-n2ncc3c2CC(C)(C)CC3NC(=O)CCn2cncn2)cc1 (configuration not stated)	PHOSPHO1 block 90
O=C(CSc1nnc(CNC(=O)c2ccccc2)o1)Nc1ccc2c(c1)OCO2	none
CC(C)(C)c1ccc(OCC(O)CSc2ncn[nH]2)cc1 (configuration not stated)	PHOSPHO1 block 80
COc1ccc([C@@H]2C[C@H]3[C@@H](CN2S(=O)(=O)c2ccccc2)C(=O)C[C@@H](c2cccc(Cl)c2)N3S(=O)(=O)c2ccc(C)cc2)cc1	none (no result: ALR inh, PfGluPho inh, PHOSPHO1 block, M18AAP inhibitor)
CC(C)CNc1ncnc2c1ncn2[C@H]1CN(Cc2cccs2)C[C@@H](CO)O1	none (no result: ALR inh, PfGluPho inh, PHOSPHO1 block, M18AAP inhibitor)
CCOC(=O)c1nnn(-c2nonc2N)c1-c1ccc(F)cc1	none
CN1C(C(=O)c2ccccc2)=C(N)c2ccccc2S1(=O)=O	PHOSPHO1 block 64 (no result: ALR inh)
CCOC(=O)NC(=O)/C(C#N)=N/Nc1ccc(F)cc1	none
CN(C)c1ccc(/C=c2\sc3n(c2=O)CCCN=3)cc1	ALR inh 99
CCCOc1ccc(F)cc1-c1cc(C(=O)NCc2cc(OC)cc(OC)c2)[nH]n1	none (no result: ALR inh, PfGluPho inh, PHOSPHO1 block, M18AAP inhibitor)
CC(C)COP(=O)(OCC(C)C)C(Nc1ccccc1)c1ccc2c(c1)OCO2 (configuration not stated)	H9c2 protect 67
Cc1cccc(C)c1NC(=O)C/C(N)=N/O	none
CC1(C)Cc2c(cnn2-c2cccc(F)c2)C(NC(=O)c2ccc(=O)[nH]n2)C1 (configuration not stated)	ALR inh 92
Cc1ccnc(Nc2nc(-c3ccc(O)cc3O)cs2)c1	ALR inh 99 (no result: PHOSPHO1 block)
Cc1ccc(CC2(C)C(=O)Nc3c(Cl)cccc32)cc1 (configuration not stated)	none (no result: ALR inh, PfGluPho inh, PHOSPHO1 block, M18AAP inhibitor)
O=C(O)CN1C(=O)/C(=C\c2cccc(OCc3ccc(Cl)cc3)c2)SC1=S	ALR inh 97 (no result: PHOSPHO1 block)
CCn1c(-c2c(Cl)c(C)nn2C)n[nH]c1=S	M18AAP inhibitor 32
CCN(CC)c1ccc(NS(=O)(=O)c2cn(C)c(=O)n(C)c2=O)c(C)c1	ALR inh 99
COc1cccc(-c2c(-c3cc(OC)cc(OC)c3)n(C)c3ccc(-c4cnc(N5CCOCC5)nc4)cc23)c1	none (no result: PHOSPHO1 block, M18AAP inhibitor)
NC(=O)NN=C1CCC(OCc2ccccc2)CC1CC(=O)O (configuration not stated)	none (no result: ALR inh, PfGluPho inh, PHOSPHO1 block, M18AAP inhibitor)
CC(=O)C1=C(C)OC(N)=C(C#N)C1c1cc2cccc(C)c2nc1Cl (configuration not stated)	none

Screening results from PubChem BioAssay.
